Growth data for 40 molecules are collected here from PubChem BioAssay (NCI).

This is part of a sample that, as a whole, favours compounds with a hit. Of some 83,000 tested, about 20% had one in any assay.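 Each cell line was grown in a 96-well plate and treated with one concentration of compound for 48 hours. Values below 10 were considered active.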 Activity calls are given as the source filed them.

The assay has as its system MDA-MB-468 breast. Briefly: NCI-60 one-dose screen, 48 h (100 = growth as untreated, 0 = no growth, -100 = all killed). Particulars: 10 µM unless noted.
As to `NS(=O)(=O)c1ccc(Nc2nc(N/N=C/c3ccc4c(c3)OCO4)nc(Nc3ccccc3)n2)cc1`, the growth is 46.4% (inactive). On to `COC(=O)[C@@H]1CCCN1C(=O)[C@@H]1CCCN1C(=O)[C@H](Cc1ccccc1)NC(=S)Nc1cc(C(F)(F)F)cc(C(F)(F)F)c1`, for which the growth is 89% (inactive). With `Cc1cc(C)c([O-])c(CN(C)CCN(C)Cc2cc(C)cc(C)c2[O-])c1.O=C([O-])c1cccc(C(=O)[O-])n1.[Ti+4]` the figure was -8.96% (active); with `CCCCCCCCCCCCCCNCc1ccccc1`, -29.3% (active); with `NNC(=O)c1sc2nc(-c3cnccn3)cc(-c3cccs3)c2c1N`, 97.2% (inactive). Take `CCN1CC(=O)N(/N=C2\C(=O)Nc3ccccc32)C1=S`: the growth was 73.1% (inactive).

Take `COc1cc(C2NC(=O)C(C#N)=C(Nc3cccc(C)c3)S2)ccc1O` (stereo not given): the growth is 96.6% (inactive). Take `CCN1C(=O)N(CC)C2C1NN=c1s/c(=C\c3ccc(C(F)(F)F)cc3)c(=O)n12` (stereo not given): the growth was 9.87% (active). With `O=C1/C(=C/c2ccc(-c3ccccc3C(F)(F)F)o2)SC(=S)N1CCc1ccc(O)cc1` the figure was 28.8% (inactive). The value for `CC(=O)Nc1c(C(=O)Nc2ccccc2)sc2nc3c(cc12)C(OC(C)=O)CCC3` (stereo not given) was 90.5% (inactive); that for `O=C(Nc1ccc(-n2cc(-c3ccncc3)c(-c3ccc(O)c(Cl)c3)n2)cc1)Nc1cc(C(F)(F)F)cc(C(F)(F)F)c1` was 37.1% (inactive); that for `Cn1cc(-c2nn3cc(-c4cccs4)nc3s2)c2cc(F)ccc21` was 44.4% (inactive).

In the case of `O=C(O)CCC/C=C\C[C@H]1C=CC(=O)/C1=C/C[C@@H](O)CCc1cccc(C(F)(F)F)c1`, the growth was -6.7% (active). The value for `COC(=O)CCC1=C(CC(=O)OC)C(C)=N/C1=C\c1[nH]c(-c2ccc[nH]2)cc1OC` was 61.9% (inactive); that for `O=C(OCC(O)C1OC(c2ccccc2)OC(COC(=O)c2ccccc2)C1O)c1ccccc1` (stereo not given) was 100% (inactive); that for `O=C(CCl)Nc1ccc(Cc2ccc(NC(=O)CCl)cc2)cc1` was -36.8% (active). With `COc1c(C)c2c(c(O)c1C/C=C(\C)CCC(=O)OCCN1CCOCC1)C(=O)OC2` the figure was 32.6% (inactive); with `OC(CSc1ccccc1)CN1CCN(c2ccc(Cl)cc2)CC1` (stereo not given), 86.7% (inactive). With `CCCCN(Cc1ccc(C(=O)NO)cc1)C(=O)Nc1ccc(OCCCCCCCCCn2cc(CCCCC(=O)N[C@H](C(=O)N3C[C@H](O)C[C@H]3C(=O)NCc3ccc(-c4scnc4C)cc3)C(C)(C)C)nn2)cc1`, the growth is 0.0949% (active). With `Cc1ccc(C(=O)O)o1` the figure was 112% (inactive). Turning to `O=C(/C=C/c1cccc(Nc2ccnc3cc(Cl)ccc23)c1)c1ccc(Cl)cc1`, the growth was 27.6% (inactive). Consider `O=C(/C=C/c1ccc([N+](=O)[O-])o1)NNC(=O)c1cc2ccccc2cc1O`, for which the growth is 6.09% (active).

Consider `O=C(Nc1nc2ccc(C(=O)N3CCN(c4ccc(Cl)c(Cl)c4)CC3)cc2s1)c1ccc(NCCc2ccccc2)c([N+](=O)[O-])c1`, for which the growth was 88.6% (inactive). With `COc1ccc(-c2nc(NC(=O)CS(=O)(=O)c3ccc(F)cc3)sc2C)cc1` the figure was 32% (inactive). The value for `O=C1/C(=C/c2ccccn2)CCc2ccccc21` was 98.4% (inactive); that for `CC(C)NS(=O)(=O)c1cccc(-c2ccc3c4c(n(CCCN(C)C)c(=O)c3c2)-c2ccccc2C4=O)c1` was 99.3% (inactive); that for `CCOC(=O)c1c(C)cc(=O)oc1C` was 105% (inactive). For `COc1cccc(-c2nn(-c3ccccc3)cc2-c2ccnc(NCCCNC(=O)c3ccccc3)c2)c1`, the growth was 15.2% (inactive). As for `Nc1nc(N)c(N=Nc2c(Br)cc(S(N)(=O)=O)cc2Br)c(N)n1`, the growth is 54% (inactive).

With `COc1ccc(Cn2cc3c(c2)-c2oncc2CC3)cc1OC`, the growth is -7.7% (active).

With `CCOC(=O)CC(C#N)(CC(=O)OCC)C(=O)OCC`, the growth is 96.9% (inactive).

`CN(CCC(=O)c1ccccc1)CCC(=O)c1ccccc1`: the growth is 73.4% (inactive).

In the case of `CC(=O)OC[C@]12CC[C@@H](C(=O)CBr)[C@@H]1[C@H]1CC[C@@H]3[C@@]4(C)CCCNC(C)(C)[C@@H]4CC[C@@]3(C)[C@]1(C)CC2`, the growth is -67.7% [100 µM] (active).

Consider `Oc1ccc2ccccc2c1C1NN=C(c2ccccc2)S1` (stereo not given), for which the growth was 3.89% (active).

With `CCN(CC)CCNC(=O)C(F)(F)C(F)(F)C(F)(F)F`, the growth was 105% (inactive). For `CC(C)CCOC(=O)c1ccccc1`, the growth was 115% (inactive). For the molecule `COc1cccc(Sc2ccc([N+](=O)[O-])c3no[n+]([O-])c23)c1`, the growth was 69.9% (inactive). As to `COC(=O)[C@]12CC[C@@H](C)[C@H](C)[C@@H]1C1=CC[C@@H]3[C@@]4(C)C(c5cnco5)=C[C@@](C)(CO)C4=CC[C@@]3(C)[C@]1(C)CC2`, the growth is 17% (inactive). With `Cc1cc(C)c2c(NC(=O)Nc3ccc(Cl)c(Cl)c3)n[nH]c2n1` the figure was 109% (inactive); with `COc1ccc(C2CC(c3ccc(Nc4ccnc5cc(Cl)ccc45)cc3)=NN2C=O)cc1` (stereo not given), 9.91% (active).
